# Source: PubChem
# The list is not random: actives were taken first. Their share in the collection is about 11%.
# HCV inh – HCV inhibition; 340,000 tested, 3.4% active; Potency, µM (titrated, usually from 41.8 µM), for inactives: at the top dose activity change, negative = inhibition, hits mostly inhibitors; Huh7.5.1 HCVcc-Cre infection, luciferase reporter, 44 h; AID 651820; further: on the % scale 0 is the no-effect control and ±100 the full control effect
#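 1,000 cells/well; 4 h culture; + compound; + HCVcc-Cre (~0.5 moi); 44 h; luciferase substrate, RT 15 min; read 15 sec.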
# Pf growth 48h – inhibits P. falciparum growth in the first generation, 48 h; P. falciparum luciferase growth in erythrocytes, 48 h; Potency, µM (top dose mostly 28.7 µM), for the others: at the top dose activity change, negative = inhibition, actives largely listed as inhibitors; 310,000 tested, 5.9% active; AID 504832; further: on the % scale 0 is the no-effect control and ±100 the full control effect
#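 Luminescence readout; reporter = integrated firefly luciferase in P. falciparum. RBC culture at 2% hematocrit, 0.1% parasitemia final, 37 C/5% CO2; decreased signal taken as growth inhibition.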
# Vaccinia mCherry – inhibitors of vaccinia virus infection (mCherry reporter signal) | 310,000 tested, 0.63% active | AID 720579 | Vaccinia virus mCherry reporter infection, fluorescence | Potency, µM (top dose mostly 36.5 µM), for the others: at the top dose activity change, negative = inhibition, actives largely listed as inhibitors; calls by dose curve; tested in A549 cells; further: on the % scale 0 is the no-effect control and ±100 the full control effect; nearly all actives have a fitted effect of over 35% in size
# Pf growth 96h – P. falciparum growth inhibition at 96 hours; P. falciparum luciferase reporter growth, 96 h; Potency, µM (doses to about 28.7 µM), for inactives: at the highest dose activity change, negative = inhibition, actives largely listed as inhibitors; 320,000 tested, 6.9% active; AID 504834; further: on the % scale 0 is the no-effect control and ±100 the full control effect
#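 96 h incubation, 37 C, 5% CO2, of luciferase-reporter P. falciparum-infected RBCs (2% hematocrit, 0.05% parasitemia final) with test compounds; endpoint luminescence.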
# Vaccinia Venus – vaccinia inhibition (Venus reporter). Vaccinia virus Venus reporter expression, fluorescence. 330,000 tested, 0.46% active. Potency, µM (top dose mostly 36.5 µM), without a hit: top-dose activity change, negative = inhibition, hits mostly inhibitors; calls by dose curve; tested in A549 cells; further: on the % scale 0 is the no-effect control and ±100 the full control effect; nearly all actives have a fitted effect of over 30% in size
# NS1 function inh – inhibitors of influenza NS1 protein function | Potency, µM (doses to about 46.1 µM), for the others: top-dose activity, positive = more growth | 270,000 tested, 0.4% active; calls by dose curve; further: actives are rising curves; nearly all actives have a fitted effect of over 50% in size
#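 S. cerevisiae expressing influenza A NS1, grown in glucose, washed, then diluted 1:100 into pH 6.0 -URA galactose medium with 23 nl compound. Growth recovery read as OD600; NS1-free strain serves as control.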
# * hit, by the source's call; i = inactive; ? = inconclusive; / = no result given; [ ] = dose if it differs, or a comment. Unless noted, the call rests on the fitted dose curve; in most records, active means well fitted inhibition curve with a large enough effect; inconclusive means small, poorly fitted or top-dose-only effect, or another doubt; inactive means no such curve, though single readings can be large or run the other way. Potency means the concentration at half of the fitted maximal effect.
SMILES,HCV inh,Pf growth 48h,Vaccinia mCherry,Pf growth 96h,Vaccinia Venus,NS1 function inh
O=C(Nc1ccc(S(=O)(=O)N2CCOCC2)cc1)c1cc(-c2ccccc2O)n[nH]1,-18%,10µM*,-10%[7.34 µM],?,-6%[7.34 µM],-1%
COc1cccc(CC(=O)NC2CCSc3ccccc32)c1 (stereo not drawn),-12%,-13%,-18%,-2%,-17%,-10%
COc1ccc(C)cc1NC(=O)C(=O)NNC(=O)c1ccco1,-13%,-3%,/,1.9µM*,/,-19%
COc1cc(OC)nc(Oc2ccc(N)c(C)c2)n1,33%,5%,-20%,-1%,-14%,1%
COC(=O)/C(C#N)=C/c1c(N2CCN(c3cccc(Cl)c3)CC2)nc2c(C)cccn2c1=O,8%,?,/,?,/,0%
CN(C)CCN(C(=O)c1ccc2c(c1)CCCC2)c1nc2cc3c(cc2s1)OCCO3,?,14%,-7%,-17%,-28%,-7%
CCOC(=O)c1c(NC(=O)COC(=O)c2ccc(NC(=O)CC#N)cc2)sc(C(=O)NC)c1C,?,13µM*,/,-26%,/,/
Cc1noc(C)c1C(=O)Nc1cc(Cl)ccc1N1CCOCC1,10µM*,-21%,/,?,/,/
CCOC(=O)c1c(S(=O)(=O)N2CCCC(C(=O)N(C)Cc3ccccc3)C2)c(C)n(C)c1C (stereo not drawn),/,/,-14%,/,0%,/
COc1ccc(/C=C/C(=O)c2ccccc2)cc1Cn1nnc2ccccc21,3.5µM*,?,-28%,?,-10%,18%
CCc1ccccc1NC(=S)NCCSc1ccc(Cl)cc1,-12%,?,-14%,4.1µM*,-9%,/
CCOC(=O)c1ccc(NC(=O)C2CCN(S(=O)(=O)c3ccc(C)cc3)CC2)cc1,/,/,-11%,/,-6%,/
O=S(=O)(CCNCc1ccco1)NCc1ccccc1,-10%,/,-9%,/,-19%,/
O=C(NC1CCCCCC1)C1c2ccccc2C(=O)N1Cc1ccc(F)cc1 (stereo not drawn),/,/,-12%,/,3%,/
CC(=O)N1N=C(c2ccc(Cl)cc2)CC1c1ccco1 (stereo not drawn),7%,15%,-23%,-5%,-12%,-2%
COc1ccc2cc(CO)n(C)c2c1,?,12µM*,-5%,?,-12%,/
CCC(=O)N1CCCC1(C)C(=O)Nc1cccc(Oc2ccccc2)c1 (stereo not drawn),/,/,-14%,/,0%,/
O=C(c1cc2ccccc2o1)N1CCN(c2ccccc2Cl)CC1,2%,/,-6%,7.4µM*,-25%,-97%
COc1cc(C(=O)OCC(=O)NC(=O)NCc2ccccc2)ccc1OC(F)F,18%,-7%,-19%,-22%,-18%,/
COC(=O)CNC(=O)/C=C/c1cc(Br)ccc1OC,?,15%,-1%,?,-20%,/
COc1ccc(C(=O)C=CNNC(=O)c2ccc(Cl)cc2)cc1,11µM*,?,?,3%,-11%,1%
O=C(NCCc1nc(-c2ccccc2)no1)c1ccccc1,-7%,/,3%,/,-9%,/
O=C(Nc1ccc(Cl)c(Cl)c1)Nc1nnc(-c2ccncc2)s1,8.9µM*,27%,-27%,2%,-19%,11%
CCOc1cc(C2C3=C(CCCC3=O)Nc3nc(C(=O)OC)nn32)ccc1OC (stereo not drawn),27%,9%,/,70%,/,8%
CCOc1cc(/C=N/NC(=O)C(OC)c2ccccc2)ccc1O (stereo not drawn),15%,-10%,/,63%,/,-18%
SMILES,HCV inh,Pf growth 48h,Vaccinia mCherry,Pf growth 96h,Vaccinia Venus,NS1 function inh
Cc1cc2c(cc1C)CSC(c1ccc3ccccc3c1O)SC2,-14%,9.3µM*,/,?,/,10%
Cc1csc(C(=O)O)c1-c1c(C)csc1C(=O)O,3%,0%,-12%,15%,-16%,14%
CCOC(=O)c1oc2ccc(S(=O)(=O)n3nc(-c4cc(OC)c(OC)c(OC)c4)cc3N)cc2c1C,-26%,13µM*,-29%,-9%,-25%,/
COc1cccc(C(=O)c2cn(CC(=O)NCc3ccco3)c3nc(C)ccc3c2=O)c1,1%,-18%,-12%,4.1µM*,2%,12%
CCCCN1CC[C@H]2C=CC[C@@H](C(=O)N3CCN(c4ccccc4)CC3)[C@H]2C1=O,5%,/,-29%,/,-15%,/
O=C(NCCN1C(=O)C2C3C=CC(C3)C2C1=O)Nc1ccccc1O (stereo not drawn),12%,/,-11%,9.3µM*,-1%,6%
CC[n+]1ccc(/C=C/c2c[nH]c3ccccc23)cc1,2.8µM*,0.52µM*,/,?,/,-1%
COc1nc(N2CCOCC2)nc(C)c1[N+](=O)[O-],-5%,-2%,-11%,12µM*,-17%,5%
N#Cc1c(NC(=O)CSc2ncc(-c3ccccc3)n2CC2CCCO2)sc2c1CCCC2 (stereo not drawn),11µM*,?,/,1%,/,14%
C#CCOCCOCCOCCNc1nc(N2CCN(C(=O)CCCCCCCCCCNC(=O)[C@H](CCCCN)n3cc(CCCC(=O)O)nn3)CC2)nc(N2CCN(C(=O)CCCCCCCCCCNC(=O)[C@@H]([C@H](C)O)n3cc(C)nn3)CC2)n1,-3%,5.2µM*,-11%,5.9µM*,-8%,/
O=C(NC1CCN(Cc2ccccc2)CC1)c1ccccc1NS(=O)(=O)c1ccc(F)cc1,-22%,/,?,/,-20%,/
C=C(C)COc1ccc(-c2n[nH]c(C)c2-c2ccc(OC)cc2)c(O)c1,?,?,/,3.7µM*,10µM*,-115%
COc1ccc(Cn2c(SCC(=O)NCc3ccco3)nc3ccsc3c2=O)cc1,2.5µM*,13µM*,/,0%,/,2%
Cc1ccc(OCC(=O)Nc2nnc(S(=O)(=O)N3CCc4ccccc43)s2)cc1,/,/,-8%,/,-5%,/
CN(C)CCCn1cnc2c(c1=N)C(c1ccccc1)c1ccc3ccccc3c1O2 (stereo not drawn),8.9µM*,1.5µM*,?,2.1µM*,18µM*,1%
C=CCNC(=O)C1CCN(c2ccc(S(=O)(=O)N3CCOCC3)cc2Cl)CC1,-3%,9.3µM*,-6%,261%,-12%,3%
CCOC(=O)Cn1c(=O)oc2cc(S(=O)(=O)N3CCCC(C)C3)ccc21 (stereo not drawn),16%,-29%,6%,40%,-5%,?
Cc1cc(OC(C)C(=O)NCC2CCCO2)cc(C)c1Cl (stereo not drawn),-13%,4%,/,5.2µM*,/,-18%
CCc1c(C)nc2ncnn2c1NCCc1ccccc1,28µM*,-17%,/,?,/,-46%
O=C(Nc1c2c(nn1-c1ccc(F)cc1)CS(=O)(=O)C2)c1ccc(Br)o1,18%,12µM*,/,?,/,0%
Cc1cc(C)c(S(=O)(=O)n2c([N+](=O)[O-])cnc2C)cc1C,7%,-9%,-14%,?,-5%,2%
O=c1c2c3c(sc2n2cnnc2n1CCc1ccccc1)CCCC3,?,-18%,-1%,/,-20%,0%
Cc1c(C)n(Cc2ccccc2)c2ccc(C(=O)OCCCN(C)C)cc12,?,?,-8%,4.1µM*,-20%,4%
